Assay results from PubChem BioAssay AID588342 (National Center for Advancing Translational Sciences (NCATS), 2011).
About 25,000 (6.9%) of roughly 360,000 compounds were called active. About 9% were inconclusive and are not listed. Many of the other results were omitted from the sample, so actives are more common in it than they were. Unmarked numbers belong to inactive results. Calls follow the shape of the dose curve; as a rule, active = well fitted inhibition curve with a large enough effect; inconclusive = small, poorly fitted or top-dose-only effect; inactive = flat fitted curve, though single readings scatter.

These compounds were tested against Luciferin 4-monooxygenase (Photinus pyralis) (UniProt P08659) (assay: qHTS profiling assay for firefly luciferase inhibitor/activator using purifed enzyme and Km concentrations of substrates (counterscreen for miR-21 project)). Details: purified FLuc, luminescence inhibition; series mostly up to 57.5 µM; activity change, negative = inhibition: at the top concentration.
Procedure, shortened: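 Biochemical qHTS of compounds, final roughly 60 µM downward over six points, against 10 nM purified firefly luciferase using Km concentrations of substrates (10 uM D-luciferin, 10 uM ATP) in Tris acetate pH 7.5 buffer; luminescence output.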
Also: nearly all actives have a fitted effect of over 55% in size.
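For activity change, negative = inhibition in this document: plate controls were vehicle for no effect and reference inhibitor for full effect.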
Potency is read from the fitted curve at half-maximal effect.

Sequence of Luciferin 4-monooxygenase (Photinus pyralis) (P08659 whole entry, looked up): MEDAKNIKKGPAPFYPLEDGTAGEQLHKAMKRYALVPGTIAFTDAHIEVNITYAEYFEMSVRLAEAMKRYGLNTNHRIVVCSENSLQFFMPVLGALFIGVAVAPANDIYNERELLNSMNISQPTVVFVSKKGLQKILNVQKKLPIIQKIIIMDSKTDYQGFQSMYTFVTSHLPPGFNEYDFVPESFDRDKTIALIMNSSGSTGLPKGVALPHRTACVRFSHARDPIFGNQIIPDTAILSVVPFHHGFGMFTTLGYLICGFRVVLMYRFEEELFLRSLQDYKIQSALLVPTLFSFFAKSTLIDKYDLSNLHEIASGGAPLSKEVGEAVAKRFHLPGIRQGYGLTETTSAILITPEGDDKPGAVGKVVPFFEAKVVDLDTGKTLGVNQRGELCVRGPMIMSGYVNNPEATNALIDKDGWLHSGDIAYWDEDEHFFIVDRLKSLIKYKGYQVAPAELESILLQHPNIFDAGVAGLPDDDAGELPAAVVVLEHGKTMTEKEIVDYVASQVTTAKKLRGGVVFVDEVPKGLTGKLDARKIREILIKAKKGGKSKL

Point of comparison: `CCC(=O)Nc1c(C(=O)N2CCN(c3ccc(F)cc3)CC2)oc2ccccc12`, “activity change, negative = inhibition” value -2.89%. Against it:
- Cc1cc(NC(=O)c2ccco2)c(=O)n(Cc2c(F)cccc2Cl)c1 — lower, -4.61%
- CCN(CC)S(=O)(=O)c1ccc(C(=O)N=c2sc3cccc(OC)c3n2C)cc1 — higher, 2.03%
- CC1CCN(S(=O)(=O)c2ccc3c(c2)N(CC(=O)NCc2ccccc2Cl)C(=O)CO3)CC1 — higher, -0.34%
- Cc1csc2nc(COc3ccc(NC(=O)COc4ccccc4)cc3)cc(=O)n12 — higher, -0.705%
- COc1ccccc1N1CCN(c2ncnc3onc(-c4ccc(F)cc4)c23)CC1 — lower, -8.14%
- O=C(CSc1ccccc1)Nc1cccc(S(=O)(=O)N2CCOCC2)c1 — lower, -3.03%
- CCn1c2ccccc2c2cc(CC(N)=O)ccc21 — lower, -9.05%
- NC(=O)Cc1ccc2c(c1)[nH]c1ccccc12 — higher, -0.852%
- COc1ccc(CCNC(=O)c2ccc(CSCc3ccc(C)cc3)o2)cc1OC — lower, -13%
- CN1CCN(S(=O)(=O)c2ccc(N3CCN(c4ccccc4O)CC3)c([N+](=O)[O-])c2)CC1 — lower, -3.12%
- O=C(CCS(=O)(=O)c1ccccc1Cl)Nc1ccc(S(=O)(=O)Nc2ncccn2)cc1 — higher, -2.77%
- NS(=O)(=O)c1ccc(NC(=O)/C=C/c2ccccc2Cl)cc1 — higher, -1.76%
- CC(=O)Nc1ccc(S(=O)(=O)Nc2nccc(/C=C/c3ccccc3F)n2)cc1 — lower, -15.6%
- CC(=O)NS(=O)(=O)c1ccccc1 — higher, 4.9%
- COc1ccc(CNC(=O)Cn2nnc(-c3ccccc3F)n2)cc1 — higher, 0.0667%
- CCOc1cccc2sc(N3CCN(C(=O)C4CC4)CC3)nc12 — higher, 5.64%
- Cc1occc1-c1nnc(SCC(=O)NC2(C#N)CCCC2)n1C — higher, -1.51%
- Cc1ccc(CSc2oc(-c3cccs3)nc2S(=O)(=O)c2ccc(C)cc2)cc1 — higher, 6.28%
- Cc1onc(-c2ccccc2Cl)c1C(=O)OCc1nnc(-c2ccccc2)o1 — higher, 10.8%
- CCOC(=O)N1CCN(Cc2nnc(-c3ccccc3Cl)o2)CC1 — higher, 1.04%
- Cc1ccc(S(=O)(=O)c2c(Nc3cccc(Cl)c3)sc(C(=O)c3ccc4c(c3)OCO4)c2N)cc1 — higher, -0.174%
- COc1ccccc1C(=O)NC(=S)Nc1ccccc1N1CCCCC1 — higher, 4.72%
- O=C(CCCCn1c(=O)c2ccccc2n(CC(=O)Nc2cccc(C(F)(F)F)c2)c1=O)NCc1ccc2c(c1)OCO2 — higher, 0.038%
- COC(=O)c1ccc(C(=O)OC)c(NC(=S)N2CCN(c3ccc(F)cc3)CC2)c1 — higher, 3.87%
- CC(=O)Nc1cc(C(=O)NCc2ccc(F)cc2)ccc1Sc1ccc(F)cc1 — higher, 5.72%
- CC(C)NC(=O)c1nn(-c2ccccc2F)nc1CO — higher, -2.88%
- CCOC(=O)C1CCC(CN(Cc2ccc(OC)cc2)S(=O)(=O)c2ccc(F)c(C(=O)Nc3cc(C)ccc3C)c2)CC1 (stereo not drawn) — higher, 3.04%
- CCNC(=O)CC1C(=O)N(c2ccc(F)cc2)C(=O)N1Cc1ccc(C)cc1 (stereo not drawn) — higher, -0.0307%
- N#Cc1cccc(OC(=O)c2ccc3c(=O)n4c(nc3c2)CCC4)c1 — higher, 2.32%
- COc1ccccc1CNC(=O)C(=O)NCC(c1ccco1)S(=O)(=O)c1ccc(F)cc1 (stereo not drawn) — higher, 5.2%
- CCOc1cc(/C=C2/C(=N)N3OC(C)=CC3=NC2=O)ccc1OC — higher, -0.423%
- CC1=NOC(=O)/C1=C\c1ccccc1 — lower, -18.5%
- CCc1ccc(CN(Cc2ccco2)C(=O)c2ccccc2Cl)cc1 — higher, 0.23%
- Cc1cccc(NC(=O)/C(=C\c2ccco2)NC(=O)c2ccccc2)c1 — lower, -10.3%
- Cc1ccc(C(=O)NC(=S)Nc2ccc(N3CCOCC3)cc2)cc1 — lower, -19.7%
- O=C(CNC(=O)c1ccc(Br)o1)Nc1ccccc1 — higher, -1.97%
- Cc1ccccc1NC(=S)NC(=O)Cc1ccc(Cl)cc1 — higher, 0.112%
- Cc1ccc(NC(=O)NC(=O)c2ccccc2)cc1F — lower, -17.7%
- Cc1cccc(NC(=O)c2ccc([N+](=O)[O-])o2)c1 — lower, -22%
- CC1CCN(S(=O)(=O)c2ccc3c(c2)N(CC(=O)NCCc2ccccc2)C(=O)CO3)CC1 — higher, -2.8%
- O=C(NCc1cccc(Cl)c1)C1=CC=CN2CCS(=O)(=O)N=C12 — higher, 7.06%
- Cc1nnc(NCc2ccccc2)c2c1nnn2Cc1ccc(F)cc1 — lower, -6.01%
- O=C(CCS(=O)(=O)c1cc(Br)cc2c1N(C(=O)C1CC1)CC2)Nc1ccc(Br)cc1F — lower, -7.11%
- Cc1ccc(NC(=O)CSc2nc3c([nH]c4ccccc43)c(=O)n2-c2ccccc2)cc1Cl — higher, 1.48%
- NC(=O)CSc1nc2c(oc3ccccc32)c(=O)n1Cc1ccccc1 — higher, 1.23%
- Cc1ccc(OCC(=O)Nc2ccc3oc(=O)ccc3c2)cc1C — lower, -3.03%
- CC1=C(C(=O)N2CCN(c3cccc(C(F)(F)F)c3)CC2)C2(CCCCC2)OC1=O — lower, -5.3%
- COc1ccc(-c2nc3ccc(C(=O)NCc4ccc(C)cc4)cc3nc2-c2ccc(OC)cc2)cc1 — lower, -3.49%
- COc1ccc(Cc2nc3ccc(C(=O)NCc4ccc(OC)cc4OC)cc3o2)cc1 — higher, -1.85%
- COC(=O)c1ccc(CSc2nc3cc(Cl)ccc3o2)cc1 — lower, -11.3%
- CC(C)c1nc2cc(C(=O)NC(C)c3cnn(C)c3)ccc2o1 (stereo not drawn) — lower, -4.31%
- COC(=O)c1c(NC(=O)c2cc(=O)c3c(C)cc(C)cc3o2)sc2c1CCCC2 — higher, -0.931%
- CCCCN(C)S(=O)(=O)c1ccc(C(=O)Nc2sc3c(c2C(N)=O)CC(C)(C)NC3(C)C)cc1 — higher, -1.21%
- FC(F)(F)c1cc(Nc2nc3ccccc3c3nncn23)ccc1Cl — lower, -11.9%
- Cc1c(CNC2CCCCC2)c(C(=O)O)c(C)n1Cc1cccc(Cl)c1 — lower, -3.14%
- CC1=C(C(=O)OCc2ccc(C)cc2)C(c2c(Cl)cccc2Cl)CC(=O)N1 (stereo not drawn) — higher, -1.58%
- CCOC(=O)c1ccc(NC(=O)C2CC(=O)NC(=Nc3ccc(C)c(C)c3)S2)cc1 (stereo not drawn) — higher, 3.92%
- O=C1N/C(=C/c2cccs2)C(=O)N1Cc1ccc(F)cc1 — higher, 0.777%
- O=S1(=O)CCC(NC(=S)SCc2ccccc2Br)C1 (stereo not drawn) — lower, -9.29%
- Cc1ccc(S(=O)(=O)N2CCN(C(=O)COC(=O)c3c(C)noc3C)CC2)c(C)c1 — higher, -1.84%
- COc1cc(OC)cc(C(=O)NCC(=O)OCc2csc(-c3ccccc3)n2)c1 — lower, -16.2%
- CCC(C)C(N=C1NS(=O)(=O)c2ccccc21)C(=O)N1CCC(C)CC1 (stereo not drawn) — higher, 3.98%
- Nc1c(NCCc2ccccc2)c2ccccc2oc1=O — lower, -17.7%
- COc1ccc(/C(O)=C2/C(=O)C(=O)N(c3nc(C)c(C)s3)C2c2ccco2)cc1 (stereo not drawn) — higher, 0.0737%
- COc1ccc(C2/C(=C(/O)c3ccccc3)C(=O)C(=O)N2C)c(OC)c1 (stereo not drawn) — higher, 2.28%
- Cc1ccc(C(=O)Nc2ncccc2C)cc1S(=O)(=O)N1CCOCC1 — higher, -1.28%
- CCOc1cccc(/C=N/NC(=S)NCCN2CCOCC2)c1O — lower, -18.2%
- O=C1CSC(=S)N1c1ccc(O)cc1 — higher, -1.72%
- C=CCNC(=S)NNC(=O)COc1c(Cl)cc(Cl)cc1Cl — higher, 2.28%
- COc1ccccc1CNC(=O)NCc1noc2ccc(C)cc12 — lower, -15%
- O=S(=O)(Cc1nnnn1-c1ccccc1)c1ccccc1 — higher, 6.1%
- Oc1ccc(-c2nncn2-c2ccccc2)cc1 — higher, -0.826%
- COc1ccc(NC(=O)CN(C)C(=O)CNC(=O)C2CCCCC2)cc1 — higher, -2.3%
- COc1ccc(NC(=O)CN(C)C(=O)Cc2coc3cc(C)c(C)cc23)cc1 — lower, -11.8%
- COc1ccc(NC(=O)CN(C)C(=O)c2ccc(COc3ccccc3)o2)cc1 — higher, 1.28%
- CN(C)S(=O)(=O)c1ccc(NC(=O)COC(=O)c2n[nH]c3ccccc23)cc1 — higher, -1.42%
- Cc1ccc(C(=O)Nc2ccc(OCc3cc(=O)n4c5c(sc4n3)CCCC5)cc2)cc1 — higher, 1.88%
- Cc1ccc(NC(=O)CCCNC(=O)c2ccc(Cl)cc2)cc1S(=O)(=O)N1CCOCC1 — higher, -2.64%
- COc1cc(NC(=O)c2noc3c2CSc2ccccc2-3)cc(OC)c1OC — higher, 3.5%
- COc1ccc(-c2csc(-c3c(N)c(C(=O)c4ccc(OC)c(OC)c4)n4ccccc34)n2)cc1 — lower, -7.35%
- COc1ccc(CNC(=O)COCc2cc(-c3cccs3)on2)cc1OC — higher, 0.946%

In the case of `Cn1c(=NC(=O)c2ccco2)sc2cccc(F)c21`, the Potency is reported as 3.38 µM (active).
With `NC(=O)Cc1ccc2sc(-c3ccccc3)nc2c1` the Potency was 5.36 µM (active).
`O=C(/C=C/c1ccccc1Cl)Nc1ccc(S(=O)(=O)Nc2ncccn2)cc1` was tested, and the Potency was 13.5 µM (active).
`CC(=O)NS(=O)(=O)c1ccc(NC(=O)/C=C/c2ccccc2Cl)cc1` was tested, and the Potency was 12 µM (active).
For `O=C(c1ccc(Cl)s1)N(Cc1nnc(-c2ccccc2Cl)o1)C1CC1`, the Potency was 19 µM (active).
In the case of `COC(=O)c1ccc(Sc2ccc(F)cc2)c(N)c1`, the Potency is reported as 21.3 µM (active).
For `COc1cc(/C=C2/C(=O)ON=C2C)ccc1OCc1ccccc1F`, the Potency was 6.75 µM (active).
For `Cc1ccc(C(=O)NC(=S)Nc2ccccc2C)cc1`, the Potency was 19 µM (active).
For `Cc1cccc(NC(=O)NC(=S)NC(=O)c2ccccc2)c1`, the Potency was 19 µM (active).
`Cc1cccc(NC(=S)NC(=O)c2ccc(Br)o2)c1` was tested, and the Potency was 19 µM (active).
`COC(=O)c1ccc(CNC(=O)c2ccc3oc(C(C)C)nc3c2)cc1` was tested, and the Potency was 13.5 µM (active).
`COc1ccc(CNC(=O)c2ccc3oc(C(C)C)nc3c2)cc1` was tested, and the Potency was 15.1 µM (active).
`CC(C)Nc1ccc(-n2nc3ccccc3[n+]2[O-])cc1` was tested, and the Potency was 1.9 µM (active).
With `CSC1=N/C(=C\C=C\c2cccs2)C(=O)S1` the Potency was 16.9 µM (active).
In the case of `Cc1ccc(-c2nc(COC(=O)c3c(C)noc3C)cs2)cc1`, the Potency is reported as 9.53 µM (active).
With `CCOc1ccc(/C(O)=C2\C(=O)C(=O)N(c3ccc(OC)cc3)C2c2ccccc2[N+](=O)[O-])cc1` (stereo not drawn) the Potency was 8.49 µM (active).
For `CCOc1cccc(/C=N/N2C(=O)CSC2=S)c1O`, the Potency was 21.3 µM (active).
With `c1ccc(-n2nc3ccccc3n2)cc1` the Potency was 19 µM (active).
In the case of `COc1ccc(NC(=O)CN(C)C(=O)c2n[nH]c3ccccc23)cc1`, the Potency is reported as 23.9 µM (active).
For `COc1ccc(NC(=O)CN(C)C(=O)c2cc(-c3ccc(C)o3)nc3ccccc23)cc1`, the Potency was 3.38 µM (active).
For `COc1ccc(-c2csc(-c3cccs3)n2)cc1OC`, the Potency was 23.9 µM (active).
